Rows were chosen to be rich in hits. Some 2.9% of all compounds tested hit in one or more screens of this group.
EBNA-1 inh: blocks EBNA-1 binding to DNA. inhibition, % at 14.8 µM. 300,000 compounds, 0.34% hits. EBNA-1 DNA binding, fluorescence polarization; in the data active = inhibition above about 28%
PAFAH2 inh: PAFAH2 (human) inhibition; AID 492956; Q99487; inhibition, % at 3.39 µM; 340,000 compounds, 0.99% hits; recombinant PAFAH2, FP-rhodamine activity probe, fluorescence polarization;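 active = inhibition above the mean over all tested compounds plus 3 SD, cut at about 30% in these data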;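 note: inhibitors block probe labeling of enzyme so polarization drops; 0% = enzyme with DMSO and 100% = wells lacking PAFAH2 protein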
rCAG RNA binder: r(CAG) repeat RNA binding; AID 651821; 370,000 compounds, 1.3% hits; inhibition, % at 3 µM; TO-PRO-1 dye displacement fluorescence;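 active = inhibition above the plate cutoff, the mean of all test compounds on that plate plus 3 SD, cut at about 35% in these data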;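 note: 0% = DMSO alone and 100% = 100 µM mitoxantrone as full dye displacement; higher means more dye released from RNA so lower well fluorescence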
PAFAH1B2 FP inh: PAFAH1B2 (human) inhibition. P68402. recombinant PAFAH1B2, FP-rhodamine activity probe, fluorescence polarization. inhibition, % at 3.39 µM. 340,000 compounds, 1.2% hits. AID 492953;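 active = inhibition above the mean of all tested compounds plus 3 SD, cut at about 24% in these data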;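 note: 0% = enzyme with DMSO and 100% = wells lacking PAFAH1B2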
ZTA DNA inh: counter-screen for EBNA-1 inhibitors: inhibitors of Epstein-Barr virus ZTA | AID 2234 | inhibition, % at 11 µM | 320,000 compounds, 0.15% hits | P03206 | ZTA-DNA binding, fluorescence polarization; in the data active = inhibition above about 33%
Target sequence (P03206 whole entry, looked up): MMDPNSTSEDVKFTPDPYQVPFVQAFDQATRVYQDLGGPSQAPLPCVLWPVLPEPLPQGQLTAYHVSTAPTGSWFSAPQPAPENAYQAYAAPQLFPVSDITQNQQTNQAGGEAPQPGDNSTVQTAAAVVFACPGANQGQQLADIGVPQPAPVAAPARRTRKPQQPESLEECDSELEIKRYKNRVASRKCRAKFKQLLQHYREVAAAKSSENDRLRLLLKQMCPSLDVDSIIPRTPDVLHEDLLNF
PAFAH1B3 FP inh: inhibitors of human PAFAH1B3. 340,000 compounds, 0.28% hits. recombinant PAFAH1B3, FP-rhodamine probe, fluorescence polarization. inhibition, % at 3.39 µM. Q15102;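 active = inhibition above the screen-wide average of all tested compounds plus 3 SD, cut at about 25% in these data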;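 note: 0% = enzyme with DMSO only and 100% = wells lacking PAFAH1B3 protein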
Target sequence (Q15102 whole entry, looked up): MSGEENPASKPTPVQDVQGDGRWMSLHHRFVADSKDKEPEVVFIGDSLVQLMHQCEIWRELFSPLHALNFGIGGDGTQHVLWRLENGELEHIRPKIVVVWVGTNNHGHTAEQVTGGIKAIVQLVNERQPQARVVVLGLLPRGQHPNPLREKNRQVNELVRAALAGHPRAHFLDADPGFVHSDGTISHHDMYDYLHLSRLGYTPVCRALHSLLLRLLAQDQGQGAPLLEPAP
PAFAH2 confirm: PAFAH2 (human) inhibition, confirmed. shares compounds with PAFAH2 inh. recombinant PAFAH2, FP-rhodamine activity probe, fluorescence polarization. 2,300 compounds, 65% hits. inhibition, % at 3.39 µM;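 active = mean inhibition over three repeats above a set limit taken from the earlier primary screen, cut at about 30% in these data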;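 note: inhibitor blocks binding of rhodamine activity probe so polarization falls; 0% = enzyme with DMSO and 100% = wells lacking PAFAH2 protein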
* hit, by the source's call; x = no result given.

SMILES | EBNA-1 inh | PAFAH2 inh | rCAG RNA binder | PAFAH1B2 FP inh | ZTA DNA inh | PAFAH1B3 FP inh | PAFAH2 confirm
CNS(=O)(=O)c1cccc(C(=O)OCC(=O)NC2CCCC(C)C2C)c1 (stereo unspecified) | x | 63* | 3 | 16 | x | 1 | 49*
Cc1ccc(Cn2c(SCC(=O)NCC3CCCO3)nc3c2c(=O)n(C)c(=O)n3C)cc1 (stereo unspecified) | 9 | 0 | -2 | 1 | 3 | -1 | x
C=CCn1c(O)c(C=Nc2ccc(Cc3ccncc3)cc2)c(=O)[nH]c1=S | 0 | 32* | -3 | 7 | 11 | 4 | 21
Cc1ccc(S(=O)(=O)N2CCCCC2)cc1NC(=O)COC(=O)c1cccn1C | x | 39* | 5 | 6 | x | -1 | 32*
COc1ccc(C(=O)O/N=C2\CCS(=O)(=O)c3sccc32)cc1 | -1 | 89* | -3 | 2 | -2 | 10 | 83*
Cc1ccc(C(=O)OCC(=O)NC2CCCc3ccccc32)o1 (stereo unspecified) | x | 33* | 3 | 5 | 1 | -1 | 9
O=c1c2c(nc3cc(-c4ccccc4)[nH]n13)CCS2 | -4 | 43* | 5 | 12 | 0 | 5 | 4
CN(C)S(=O)(=O)c1cccc(C(=O)OCC(=O)NCc2ccccc2)c1 | 12 | 30* | 2 | 2 | 7 | 4 | 13
Brc1ccccc1OCCCCn1cnc2ccccc21 | -4 | 35* | -9 | 4 | -6 | 2 | 4
C=CCSC1=N/C(=C\c2cc(OC)c3c(c2)OCO3)C(=O)S1 | 5 | 42* | 12 | -1 | 6 | 7 | 43*
Cc1ccc(Cl)cc1-c1cc(C(=O)NCC2CCCCC2)[nH]n1 | x | x | 3 | x | x | x | x
Cc1ccc(S(=O)(=O)N2CCOCC2)cc1NC(=O)COC(=O)/C=C/c1ccco1 | x | 46* | 3 | 5 | x | 10 | 45*
CCCCn1cnc2c(=O)[nH]ccc21 | x | x | 2 | x | x | x | x
CCCCCCCCNS(=O)(=O)CC1NCc2ccccc21 (stereo unspecified) | x | x | 5 | x | x | x | x
C/C=C/c1cccc(-c2nc(C(=O)NC3CCCC3)cc3c2[C@@H](CCO)N(S(=O)C(C)(C)C)C3)c1 (stereo partly specified) | x | x | 9 | x | x | x | x
O=C1c2nc3ccccn3c2C(=O)N1Cc1ccccc1 | -8 | 38* | 3 | -6 | -1 | -1 | 27
O=C(CSc1nnc(-c2ccncc2)n1Cc1ccco1)Nc1nccs1 | -6 | 15 | -4 | 3 | -6 | 5 | x
CNS(=O)(=O)c1cccc(C(=O)OCC(=O)Nc2cc(F)ccc2F)c1 | 1 | 45* | 1 | 7 | -5 | 4 | 32*
N#CC1(NC(=O)COC(=O)c2ccc(-c3ccc(O)cc3)cc2)CCCCC1 | x | 76* | 3 | -2 | -11 | 0 | 72*
CSCC[C@H](NC(=O)Nc1ccc(Oc2ccccc2)cc1)C(=O)O | 4 | 38* | 11 | 6 | -4 | 7 | 22
CCOC(=O)[C@@]12CN(C(=O)OC(C)(C)C)CC=C1N(Cc1ccc(OC)cc1)C(=O)[C@H]2CC(=O)NCc1ccccc1 | x | x | 5 | x | x | x | x
COc1cccc(/C=C/C(=O)OCC(=O)c2ccccc2)c1OC | x | 58* | 3 | 7 | x | 11 | 34*
CC(C)(C(=O)c1ccccc1)/[N+]([O-])=C/c1ccccc1F | -3 | -8 | 0 | 2 | 13 | -6 | x
Cc1ccc(C(=O)OCC(=O)NCCNC(=O)COC(=O)c2ccc(C)s2)s1 | 3 | 2 | -2 | 5 | -8 | 7 | x
COc1ccc(/C=C/C(=O)OCC(=O)NCc2ccco2)cc1OC | -2 | 49* | 3 | -1 | -12 | 7 | 38*
SMILES | EBNA-1 inh | PAFAH2 inh | rCAG RNA binder | PAFAH1B2 FP inh | ZTA DNA inh | PAFAH1B3 FP inh | PAFAH2 confirm
CN(Cc1nccs1)C(=O)C1CCC(=O)N(CCCc2ccccc2)C1 (stereo unspecified) | x | 31* | -10 | -1 | x | 5 | 20
Cc1ccc(C(=O)O/N=C2\CCCc3ccccc32)cc1 | -10 | 42* | -4 | 5 | 0 | 5 | 40*
C/C(=N\NC(=O)c1ccccn1)C12CC3CC(CC(C3)C1)C2 | -8 | 38* | -4 | 17 | -8 | 1 | 21
O=c1oc(-c2ccc(O)c(O)c2)cc2cccc(O)c12 | x | 17 | 16 | -1 | x | 2 | x
COc1ccccc1-n1c(SCC(=O)O)nc2c(sc(=S)n2-c2ccccc2C)c1=O | -4 | 14 | 22 | 1 | 0 | 5 | x
O=C(COC(=O)c1cc(Cl)ccc1Cl)NC1CCCC1 | -3 | 13 | -1 | 3 | 3 | -1 | x
CC(C)n1nc(C(=O)Nc2nnc(SCc3c(Cl)cccc3Cl)s2)c2ccccc2c1=O | 10 | 40* | -1 | -1 | -13 | -7 | 66*
O=c1oc(-c2cccc([N+](=O)[O-])c2)nc2ccccc12 | -4 | 43* | 5 | 5 | 6 | 17 | 48*
CCCc1ccc(OCC(=O)Nc2cc(S(=O)(=O)CC)ccc2O)cc1 | -9 | 33* | 35* | 13 | -1 | 7 | 26
CC(=O)c1cccc(NC(=O)COC(=O)c2ccc3c(c2)OCCO3)c1 | 3 | 84* | 1 | 3 | 25 | 8 | 71*
CC(=O)OCCN1C(=O)c2ccc(-c3nc4ccccc4c(=O)o3)cc2C1=O | 9 | 53* | 3 | 2 | 1 | -1 | 46*
Cc1ccc2nc(-c3cccs3)oc(=O)c2c1 | -7 | 54* | 1 | -1 | 4 | 11 | 54*
CC(=O)c1ccc(OCCCC(=O)OCc2nnc(-c3ccc(Cl)cc3)o2)cc1 | -11 | -6 | -1 | 9 | 2 | 1 | x
CC(=O)c1c(C)[nH]c(C(=O)OCC(=O)N2CCc3ccccc32)c1C | 10 | 44* | 4 | -2 | 15 | -7 | 27
Cc1ccc(N2CC(C(=O)Nc3c4c(nn3C(C)(C)C)CS(=O)(=O)C4)CC2=O)cc1C (stereo unspecified) | 2 | 158* | -3 | -3 | -3 | -3 | 0
CN(C)S(=O)(=O)c1cccc(NC(=S)N/N=C/c2cccc(O)c2)c1 | 3 | 4 | 9 | 0 | -6 | 5 | x
C=CCN=C1NC(c2ccccc2)C(C(=O)OC)=C(C)N1Cc1cccc(C(F)(F)F)c1 (stereo unspecified) | x | x | 6 | x | x | x | x
O=C(COC(=O)c1c(Cl)cccc1Cl)NC1CCCCCCC1 | x | 7 | -3 | 12 | x | 6 | x
COc1ccc(N2CCN(CCNS(=O)(=O)c3ccccc3[N+](=O)[O-])CC2)cc1 | x | x | 2 | x | x | x | x
CC1CCCC(C)N1C(=O)COC(=O)c1ccco1 (stereo unspecified) | x | 31* | -1 | 6 | x | 11 | 4
CC(=O)c1cccc(NC(=O)COC(=O)c2ccccc2C)c1 | -3 | 63* | -4 | 5 | 0 | -4 | 62*
O=C(CCCN1C(=O)/C(=C/c2ccc3c(c2)OCO3)SC1=S)Nc1ccc(C(=O)O)cc1 | 14 | 2 | 29 | 1 | 1 | 4 | x

Screens: PubChem, The Scripps Research Institute Molecular Screening Center
